Laboratory results reported in PubChem BioAssay (NCATS).
Records with an inconclusive call do not appear. Entries that show only a call come without a potency. Active and inactive are the calls of the source. Calls come from the whole dose curve; as a rule, active = well fitted cell-killing curve with a large enough effect; inconclusive = small, poorly fitted or top-dose-only effect; inactive = flat fitted curve, though single readings scatter.

Test: Cell Viability - LYMP2-007 (AID 979);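 note: cells exposed to compound for 24 h before reading; nearly all actives have a fitted effect of over 60% in size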
Details: LYMP2-007 lymphoblastoid cell viability; series mostly up to 92.2 µM
Description: NIH Chemical Genomics Center [NCGC]
NIH Molecular Libraries Screening Centers Network [MLSCN]
National Institutes of Environmental Health Sciences [NIEHS]
National Toxicology Program [NTP]
We have developed a 1536-well cell-based assay for quantitative high throughput screening (qHTS) against a number of cell lines to determine in vitro cytotoxicity of small molecules. This particular assay uses a human lymphoblastoid cell line (LYMP2-007) purchased from Coriell Institute for Medical Research.
NCGC Assay Protocol Summary:
The CellTiter-Glo luminescent cell viability assay (Promega) is a homogeneous method to measure the number of viable cells in culture. The end point readout of this assay is based on quantitation of intracellular ATP, an indicator of metabolic activity, using the luciferase reaction. Luciferase catalyzes the oxidation of beetle Luciferin to oxyluciferin and light in the presence of ATP. The luminescent signal is proportional to amount of ATP present.
Using the CellTiter-Glo luminescent cell viability assay, the amount of cellular ATP was measured in the lymphoblastoid cell line with complete culture medium following compound treatment for 24 hours. The assay was performed in opaque white Kalypsys 1536-well plates. In the screen, tetraoctylammonium bromide was used as positive control. Library compounds were measured for their ability to cause acute toxicity in the cell line, as reflected by a decrease in intracellular ATP levels, in a concentration-dependent manner. […] AC50 values were determined from concentration-response data modeled with the standard Hill equation.
qHTS protocol for CellTiter Glo lymphoblastoid cellular assay
[Step] [Parameter] [Value] [Description]
1. Reagent; 5 uL; 2500 lymphoblastoid cells/well
2. Time; 5 hr; 37 C incubation
4. Controls; 23 nL; Tetraoctylammonium bromide 6.4pM to 92 uM
5. Time; 24 hr; 37 C incubation
6. Reagent; 5 uL; CellTiter Glo reagent
7. Time; 30 min; Room Temperature
8. Detection; Luminescence; Viewlux plate reader
Keywords: cell viability, cytotoxicity, lymphoblastoid cell line, luminescence, NTPHTS, NTPHTS_NCGC, NIEHS, DSSTox, MLSMR, MLSCN, NIH Roadmap, qHTS, NCGC
Potency is the fitted concentration of half-maximal effect.

For `CNC(=O)O/N=C/C(C)(C)SC`, which Potency is on record?
Its Potency is “inactive”.

For `CCCC(=O)Cl`, which Potency is on record?
Its Potency is “inactive”.

For `Cc1ccc([N+](=O)[O-])cc1C`, which Potency is on record?
Its Potency is “inactive”.

With `ClC(Cl)=C(Cl)C(Cl)=C(Cl)Cl` as the compound, how does the Potency read?
The Potency was “inactive”.

For `ClC(Cl)=C(c1ccc(Cl)cc1)c1ccc(Cl)cc1`, which Potency is on record?
The Potency was “inactive”.

With `CCN(CC)c1ccccc1` as the compound, how does the Potency read?
Its Potency is “inactive”.

Which Potency does the source give for `C=CC(=C)C` here?
Its Potency is “inactive”.

For `CC(O)CCl` (stereo not given), which Potency is on record?
Its Potency is “inactive”.

For `C=C(C)C#N`, which Potency is on record?
Its Potency is “inactive”.

Which Potency does the source give for `BrCCBr` here?
Its Potency is “inactive”.

For `O=C(O)CC(O)(CC(=O)O)C(=O)O`, which Potency is on record?
Its Potency is 50.1 µM (active).

For `Cc1ccc2ccccc2c1`, which Potency is on record?
Its Potency is “inactive”.

For `Nc1ccccc1Cl`, which Potency is on record?
The Potency was “inactive”.

With `Clc1cccc(C(Cl)(Cl)Cl)n1` as the compound, how does the Potency read?
The Potency was “inactive”.

Which Potency does the source give for `C[N+](C)(C)Cc1ccccc1` here?
The Potency was “inactive”.

With `COC(=O)NC(=S)Nc1ccccc1NC(=S)NC(=O)OC` as the compound, how does the Potency read?
The Potency was “inactive”.

For `OCC1CO1` (stereo not given), which Potency is on record?
The Potency was “inactive”.

Which Potency does the source give for `O=S1OCC2C(CO1)C1(Cl)C(Cl)=C(Cl)C2(Cl)C1(Cl)Cl` (stereo not given) here?
Its Potency is “inactive”.

Which Potency does the source give for `Cc1cccc(C#N)c1` here?
The Potency was “inactive”.

For `O=[N+]([O-])c1ccc(Cl)c(Cl)c1`, which Potency is on record?
Its Potency is “inactive”.

With `Clc1nc(Cl)nc(Cl)n1` as the compound, how does the Potency read?
Its Potency is “inactive”.

Which Potency does the source give for `Nc1c(Cl)c(Cl)nc(C(=O)O)c1Cl` here?
The Potency was “inactive”.

For `ClC(Cl)=C(Cl)Cl`, which Potency is on record?
The Potency was “inactive”.

With `OCC(Br)CBr` (stereo not given) as the compound, how does the Potency read?
Its Potency is “inactive”.

With `CCNc1nc(Cl)nc(NC(C)C)n1` as the compound, how does the Potency read?
Its Potency is “inactive”.

For `C[C@]12CC[C@H]3[C@@H](CCC4=CC(=O)CC[C@@]43C)[C@@H]1CC[C@@H]2O`, which Potency is on record?
Its Potency is “inactive”.

Which Potency does the source give for `CCCCOCCOP(=O)(OCCOCCCC)OCCOCCCC` here?
The Potency was “inactive”.

Which Potency does the source give for `CC(C)(c1ccccc1)c1ccc(O)cc1` here?
The Potency was “inactive”.

With `C=CCc1ccc2c(c1)OCO2` as the compound, how does the Potency read?
The Potency was “inactive”.

With `O=C(Cl)/C=C/C(=O)Cl` as the compound, how does the Potency read?
The Potency was “inactive”.

For `O=[N+]([O-])c1cccc2ccccc12`, which Potency is on record?
The Potency was “inactive”.

Which Potency does the source give for `Nc1ccc(Br)cc1` here?
The Potency was “inactive”.

For `C=CCOC(=O)c1ccccc1N`, which Potency is on record?
The Potency was “inactive”.

For `NC(=S)Nc1ccccc1`, which Potency is on record?
The Potency was “inactive”.

Which Potency does the source give for `CC(C)(C)OO` here?
Its Potency is “inactive”.

With `c1ccc2c(c1)CCCC2` as the compound, how does the Potency read?
The Potency was “inactive”.

For `CCCSC(=O)Cl`, which Potency is on record?
Its Potency is “inactive”.

For `Cc1cccc([N+](=O)[O-])c1`, which Potency is on record?
Its Potency is “inactive”.

Which Potency does the source give for `Cc1ccccc1N` here?
Its Potency is “inactive”.

For `C=CCc1ccc(OC)cc1`, which Potency is on record?
Its Potency is “inactive”.
